An excerpt weighted towards active compounds, which were near 3.7% of everything screened.
B2AR arrestin: qHTS assay of beta-arrestin-biased ligands of beta2-adrenergic receptor; hit rate 0.02% among 330,000; Beta-2 adrenergic receptor (Homo sapiens), P07550; AID 492947, 2010; beta-arrestin recruitment to beta2AR, cell-based reporter; Potency, µM (doses to about 46.1 µM), hits mostly activators; further: nearly all actives have a fitted effect of over 65% in size
RGS4 inh: Inhibitors of Regulator of G Protein Signaling (RGS) 4: qHTS; Regulator of G-protein signaling 4 (Homo sapiens), P49798; Transcreener GDP fluorescence polarization, RGS4-accelerated GTP hydrolysis; Potency, µM (highest dose often 114 µM), most hits filed as inhibitors; hit rate 0.039% among 390,000; AID 504845, 2011; further: nearly all actives have a fitted effect of over 75% in size
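MLSMR compounds (23 nl, pin-transferred) preincubated 10 min at room temperature with a 500nM (2x) first reagent, then RGS4 at 900nM (2x) plus Transcreener GDP mix added; fluorescence polarization (620/688 nm) read before and after 90 min at 30 °C.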
PTHR1 ag: qHTS for PTHR1 Agonists: Primary Screen. Potency, µM (highest dose often 115 µM), actives largely listed as activators. AID 743266, 2014. hit rate 0.075% among 410,000. HEK293 GP2 PTHR1 cells, GloSensor cAMP luminescence, 1 h; further: nearly all actives have a fitted effect of over 55% in size
Target sequence (Q03431 whole entry, looked up): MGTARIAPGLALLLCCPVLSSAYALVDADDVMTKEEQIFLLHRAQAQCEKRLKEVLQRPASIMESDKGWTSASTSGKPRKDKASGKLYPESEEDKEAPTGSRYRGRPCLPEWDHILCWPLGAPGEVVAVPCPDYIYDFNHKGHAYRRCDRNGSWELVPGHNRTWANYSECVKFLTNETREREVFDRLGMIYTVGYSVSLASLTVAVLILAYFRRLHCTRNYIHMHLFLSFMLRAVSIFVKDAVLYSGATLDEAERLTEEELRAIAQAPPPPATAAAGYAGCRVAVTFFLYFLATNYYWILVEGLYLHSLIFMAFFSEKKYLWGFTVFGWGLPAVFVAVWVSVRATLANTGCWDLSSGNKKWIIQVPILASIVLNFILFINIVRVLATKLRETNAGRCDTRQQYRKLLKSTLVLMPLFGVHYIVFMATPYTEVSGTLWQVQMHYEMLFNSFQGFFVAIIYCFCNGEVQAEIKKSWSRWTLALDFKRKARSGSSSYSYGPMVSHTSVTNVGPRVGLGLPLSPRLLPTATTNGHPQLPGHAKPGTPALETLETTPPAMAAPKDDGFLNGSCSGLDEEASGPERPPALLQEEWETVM
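HEK-293-derived GP2 cells expressing PTHR1 and a GloSensor cAMP reporter, 3,000/well, plated overnight, given luciferin plus IBMX (each 0.5 mM as added) for 1 h at 37 °C, then compound for 1 h at 37 °C. Luminescence was read after 15 min at room temperature.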
D3 ag: qHTS of D3 Dopamine Receptor Agonist: qHTS; D(3) dopamine receptor (Homo sapiens), P35462; D3R DiscoveRx beta-arrestin cells, luminescence, 90 min; max activation, %; hit rate 0.58% among 410,000; in the data active means max activation above about 30%
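Agonist mode: compounds and dopamine controls were applied to plated cells for 90 min at 37 degrees C after an overnight attachment at 1500 cells/well. Luminescent read-out followed 30 - 60 minutes at room temperature with DiscoveRx detection reagent.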
D3 antag: qHTS of D3 Dopamine Receptor Antagonist: qHTS. hit rate 2.5% among 360,000. AID 652054, 2013. max response, negative = inhibition, %. D3R cells, DiscoveRx beta-arrestin luminescence, antagonist mode; hits give low values. D(3) dopamine receptor (Homo sapiens), P35462; in the data active means max response below about -50%; inconclusive means no clear call, values can overlap the other calls
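Cells expressing the human receptor were seeded at 1500 cells/well, incubated overnight at 37 degrees C in 5% CO2, then exposed to library compounds with dopamine controls for 90 minutes at 37 degrees C before luminescent detection.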
BRCA1 expr act: qHTS Assay to Identify Small Molecule Activators of BRCA1 Expression; MCF7-BRCA1-FFLuc reporter, luminescence, 48 h; response scale: scaled: vehicle 0%, 10 µM genistein 100%; Potency, µM (highest dose often 46.1 µM), actives largely listed as activators; AID 624202, 2012; hit rate 1.1% among 380,000; further: nearly all actives have a fitted effect of over 80% in size
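48 h compound treatment of MCF7-BRCA1-FFLuc cells (phenol-red free MEM, 37 °C), then 15 min with luciferase substrate and luminescence imaging.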
Numbers stand for hits; . = inactive; ? = inconclusive; / = not tested or not shown; [ ] = remark or other dose. Unless noted, the call rests on the fitted dose curve; in most records, active means well fitted curve in the direction sought with a large enough effect; inconclusive means small, poorly fitted or top-dose-only effect, or another doubt; inactive means no such curve, though single readings can be large; an effect the other way counts as inactive or inconclusive.

SMILES | B2AR arrestin | RGS4 inh | PTHR1 ag | D3 ag | D3 antag | BRCA1 expr act
O=C(Nc1ccc(Br)cc1Br)Nc1cccc2[nH]c([C@@H]3O[C@H](CO)[C@@H](O)[C@H](O)[C@H]3O)nc12 | / | / | . | . | . | .
CN(C)c1ccc(CN2CCC(C(=O)NC(c3ccc(F)cc3)c3ccc4ccccc4n3)CC2)cc1 (stereo not drawn) | / | / | . | . | -82 | .
Oc1ccccc1C=NNC(=S)NC1CC2C=CC1C2 (stereo not drawn) | / | / | . | . | . | .
COc1ccc(OCC(CO)N2CCN(c3ccccc3)CC2)cc1 (stereo not drawn) | / | . | . | 37 | ? | .
Cc1ccc(NC(=O)[C@H](NC(=O)[C@@H]2Cc3ccccc3CN2)c2ccccc2)cc1C | . | . | . | . | -101.0 | .
Fc1cccc(F)c1/C=N/Nc1ccccn1 | . | . | . | . | . | .
CC(C)N1CC(O)=C(c2nc3ccccc3[nH]2)C1=N | . | . | . | . | . | 8.9µM
O=C(Nc1cccnc1Cl)c1cc2c(s1)-c1ccccc1OC2 | . | . | . | . | . | .
CSc1ccc(CCNC(=O)CCCn2nc(C)c3sc4ccccc4c3c2=O)cc1 | / | . | . | . | / | /
COc1cccc(C(=O)NNC(=O)CCN2CCN(c3ccccc3)CC2)c1 | . | . | . | . | ? | .
N/C(=N\OC(=O)CSc1ccccc1)c1ccc([N+](=O)[O-])cc1 | . | .[11.4 µM] | . | . | . | 11µM
O=C(NC(Cc1ccccc1)C(=O)O)/C(=C/c1ccc([N+](=O)[O-])cc1)NC(=O)c1ccccc1 (stereo not drawn) | . | . | . | . | . | .
O=C(NC(c1ccc(F)cc1)c1ccc2ccccc2n1)C1CCN(Cc2ccc3ccccc3n2)CC1 (stereo not drawn) | / | / | . | . | -53 | .
COCCN1C(=O)c2ccccc2C1c1nc2ccccc2[nH]1 (stereo not drawn) | / | / | . | . | . | .
CC1CC1C(=O)Nc1ccc(-c2ccccc2)cc1 (stereo not drawn) | . | . | . | . | . | 2.51µM
Cc1cccc(NC(=S)NC2CC3CCC(C2)N3Cc2ccco2)c1C (stereo not drawn) | . | . | . | . | . | .
CN1CCCC(CC2c3ccccc3Sc3ccccc32)C1 (stereo not drawn) | . | . | . | . | -68 | .
Cc1c(CC(=O)N2CCC(C(N)=O)CC2)c(=O)oc2cc3c(cc12)CCC1(CCCCC1)O3 | . | . | . | 45.0 | . | .
CC(=NNc1ccc([N+](=O)[O-])cn1)c1ccccc1 | / | . | . | . | . | 10µM
CCc1ccc(NC(=O)N2CCCCCC2)cc1 | . | . | . | . | . | 7.08µM
Cc1ccc(NC(=O)CN2CCCCCC2)c(Br)c1 | . | . | . | . | . | 11µM
CCc1nnc(NC(=O)c2cc(C)oc2C)s1 | . | . | . | . | . | 5.6µM
COc1cc(CCN=Cc2cc(Cl)cc(Cl)c2O)c([N+](=O)[O-])cc1OC | / | / | . | . | -50.1 | .
CC(C)(C)C1CCC(OCC(O)CN2CCN(Cc3ccccc3)CC2)CC1 (stereo not drawn) | . | . | . | . | ? | .
CCOC(=O)C1=C(COC(=O)C2CC(=O)N(c3ccc(CC)cc3)C2)NC(=O)NC1C (stereo not drawn) | . | . | . | . | . | .
SMILES | B2AR arrestin | RGS4 inh | PTHR1 ag | D3 ag | D3 antag | BRCA1 expr act
C[C@@H](NC(=O)[C@@H]1CCCN1C(=O)[C@@H]1CCCN1C(=O)c1cccc2ccccc12)c1ccccc1 | / | / | . | . | . | .
CCCCNC(=S)NCCN1CCCCC1 | . | . | . | . | -72.1 | .
COc1ccc2[nH]c(-c3ccccc3)cc2c1 | . | . | . | . | . | 3.5µM
S=C(Nc1ccc(Br)cc1)NC1CCCCC1 | . | . | . | . | ? | 10µM
CC(C)(C)c1nnc(SCC(=O)Nc2ccc(N3CCCCC3)cc2)n1N | . | . | . | . | . | 4µM
COc1cccc(C(=O)N(Cc2ccccc2)Cc2cc3cc4c(cc3[nH]c2=O)OCCO4)c1 | . | . | . | 33.4 | . | .
O=C1c2[nH]nc(-c3ccccc3O)c2C(c2cccc(OCc3ccccc3)c2)N1CCO (stereo not drawn) | / | . | ? | . | / | /
Cc1cc(C(=O)NCc2cccs2)no1 | . | . | . | . | . | .
C=CCn1c(O)c(C2=c3ccccc3=NC2=O)c2ccccc21 | . | ? | . | . | -65.2 | .
CN(CC(=O)Nc1cccc(F)c1)C(=O)c1csc2c1CCCC2 | . | ? | . | . | . | .
CCCC(=O)NC(c1cccs1)c1cc([N+](=O)[O-])c2cccnc2c1O (stereo not drawn) | . | . | . | . | ? | .
Cc1cccc(NC(=O)c2ccccc2O)c1C | . | . | . | . | . | ?
C[C@H](CO)N1C[C@H](C)[C@@H](CN(C)C(=O)Nc2ccc(C(F)(F)F)cc2)Oc2ccc(NS(=O)(=O)c3cccs3)cc2C1=O | . | . | . | 30 | . | .
CC1CCC(N2CCN(S(=O)(=O)Cc3ccccc3)CC2)CC1 (stereo not drawn) | . | . | . | . | . | .
COc1ccc(NC(=S)Nc2ncccc2C)cc1OC | . | . | . | . | . | 7.9µM
CCN(C(=O)c1cc(OC)c(OC)c(OC)c1)C1CCCCC1 | / | / | . | . | . | .
CC1=C(C(=O)OCCC#N)C(c2cc3c(cc2Br)OCO3)NC(=O)N1 (stereo not drawn) | . | . | . | . | . | .
CCCCCn1nc(C(=O)OCc2nnc(-c3ccccc3)o2)c2ccccc2c1=O | . | . | . | . | . | .
Cc1ccc(/C=C2\CCOC2=O)cc1 | . | . | . | . | . | .
CCCCCCCCn1c(=O)c(C(=O)OC)c(N)c2ccccc21 | . | . | . | 38 | . | .
CCC1CCCCN1CCCNC(=O)C1CCN(c2nnc(-n3cccc3)s2)CC1 (stereo not drawn) | . | . | . | . | . | .
O=C1C2CCCCN2C(=O)N1CCCN1CCN(c2ccc(F)cc2)CC1 (stereo not drawn) | . | . | . | . | -57 | .
CC(C)(C)c1ccccc1OCCCCN1CCCC1 | . | . | . | . | -68 | .

Source: PubChem BioAssay
